Data taken from PubChem BioAssay AID1159580 (chemical genetic matrix, 2015).
Screen size: about 5,500 compounds; about 2,000 (36%) were called active. About 18% were inconclusive and are not listed. No stated cut-off is given here; in the data, active means normalized growth mostly below about 0.91 (no sharp cut-off); inconclusive means no clear call, values can overlap the other calls; inactive means mostly above about 0.92. The list shows a part of the results.

Experiment: chemical genetic growth profiling, strain panel (AID 1159580);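 further: tested at 20 µM; growth read once vehicle control cultures reached saturation at 30 °C; 1 = growth at the plate median or of vehicle wells; lower values mean less growth of the strain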
Settings: S. cerevisiae deletion strains, growth OD

Measured: normalized growth

O=c1c(-c2ccccc2)coc2cc(O)cc(O)c12
active: locus YAL013W, strain DEP1, hits give low values 0.837 | locus YBR229C, strain ROT2, hits give low values 0.853 | locus YCL029C, strain bik1, hits give low values 0.636 | locus YDL035C, strain GPR1, hits give low values 0.825 | locus YDL074C, strain BRE1, hits give low values 0.564 | locus YDL101C, strain DUN1, hits give low values 0.494 | locus YDL185W, strain tfp1, hits give low values 0.332 | locus YDL192W, strain arf1, hits give low values 0.781 | locus YDR101C, strain arx1, hits give low values 0.758 | locus YDR137W, strain rgp1, hits give low values 0.821 | locus YDR162C, strain NBP2, hits give low values 0.826 | locus YDR318W, strain mcm21, hits give low values 0.819 | locus YDR388W, hits give low values 0.879 | locus YDR502C, strain sam2, hits give low values 0.793 | locus YER110C, hits give low values 0.84 | locus YER155C, strain BEM2, hits give low values 0.769 | locus YGL078C, strain dbp3, hits give low values 0.822 | locus YGL086W, strain mad1, hits give low values 0.786 | locus YGL248W, strain PDE1, hits give low values 0.744 | locus YGR135W, strain pre9, hits give low values 0.727 | locus YGR229C, strain SMI1, hits give low values 0.613 | locus YGR252W, strain gcn5, hits give low values 0.648 | locus YHR030C, strain SLT2, hits give low values 0.879 | locus YHR079C, strain IRE1 (second series), hits give low values 0.739 | locus YHR129C, strain ARP1, hits give low values 0.795 | locus YHR200W, strain rpn10, hits give low values 0.84 | locus YIL066C, strain RNR3, hits give low values 0.817 | locus YIL125W, strain kgd1, hits give low values 0.755 | locus YIR030C, strain dcg1, hits give low values 0.884 | locus YJL095W, strain BCK1, hits give low values 0.447 | locus YJL134W, strain LCB3, hits give low values 0.924 | locus YJL187C, strain SWE1 (second series), hits give low values 0.394
inactive: locus YAL021C, strain ccr4, hits give low values 0.977 | locus YAL026C, strain drs2, hits give low values 0.927 | locus YAL030W, strain snc1, hits give low values 0.99 | locus YBL061C, strain skt5, hits give low values 0.978 | locus YBR009C, strain hhf1, hits give low values 0.946 | locus YBR021W, strain FUR4, hits give low values 0.859 | locus YBR023C, strain chs3, hits give low values 0.967 | locus YBR171W, strain sec66, hits give low values 1.01 | locus YBR231C, strain swc5, hits give low values 0.965 | locus YBR279W, strain paf1, hits give low values 1 | locus YCL011C, strain gbp2, hits give low values 0.969 | locus YCL016C, strain dcc1, hits give low values 0.983 | locus YCL061C, strain MRC1, hits give low values 0.961 | locus YCL069W, strain vba3, hits give low values 1 | locus YCR088W, strain abp1, hits give low values 1.01 | locus YDL005C, strain med2, hits give low values 1.04 | locus YDL040C, strain nat1, hits give low values 1.01 | locus YDR001C, strain nth1, hits give low values 1.01 | locus YDR069C, strain doa4, hits give low values 0.903 | locus YDR159W, strain sac3, hits give low values 1.08 | locus YDR195W, strain ref2 1.03 | locus YDR297W, strain sur2, hits give low values 0.977 | locus YDR334W, strain swr1, hits give low values 0.995 | locus YDR335W, strain msn5, hits give low values 0.993 | locus YDR392W, strain spt3, hits give low values 0.913 | locus YEL003W, strain gim4, hits give low values 0.971 | locus YEL037C, strain rad23, hits give low values 0.981 | locus YEL061C, strain CIN8 (second series), hits give low values 1.02 | locus YER015W, strain faa2, hits give low values 0.979 | locus YER016W, strain bim1, hits give low values 1.01 | locus YER111C, strain swi4, hits give low values 0.963 | locus YER155C, strain BEM2 (second series), hits give low values 0.982 | locus YER167W, strain BCK2, hits give low values 0.911 | locus YFR010W, strain ubp6, hits give low values 0.937 | locus YGL167C, strain pmr1, hits give low values 1.01 | locus YGL173C, strain kem1, hits give low values 0.991 | locus YGL227W, strain vid30, hits give low values 1.02 | locus YGL240W, strain doc1, hits give low values 0.935 | locus YGL253W, strain hxk2, hits give low values 0.972 | locus YHR013C, strain ard1, hits give low values 0.992 | locus YHR027C, strain rpn1, hits give low values 0.998 | locus YHR094C, strain hxt1, hits give low values 0.936 | locus YHR142W, strain chs7, hits give low values 0.946 | locus YIL073C, strain SPO22, hits give low values 0.76 | locus YJL092W, strain hpr5, hits give low values 0.993 | locus YJL095W, strain BCK1 (second series), hits give low values 0.996 | locus YJL115W, strain asf1, hits give low values 1.02 | locus YJL129C, strain trk1, hits give low values 1 | locus YJL154C, strain vps35, hits give low values 1.02 | locus YJL164C, strain tpk1, hits give low values 0.934 | locus YJL166W, strain qcr8, hits give low values 0.966 | locus YJL168C, strain set2, hits give low values 0.973
